The list is not random: actives were taken first. Their share in the collection is about 9%.
HP1b binding inh – inhibitors of HP1-beta chromodomain binding to methylated histone tails | P83916 | AlphaScreen HP1-beta / biotin-H3K9me3 peptide binding | Potency, µM (top dose mostly 114 µM), hits mostly inhibitors | actives 0.56% (n = 390,000) | AID 540317; note: nearly all actives have a fitted effect of over 70% in size
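Compound inhibition of the preformed complex between 50 nM HP1-beta and 50 nM biotinylated H3K9me3 peptide was read by AlphaScreen. Buffer was PBS pH 7.4 with 0.01% Tween-20. Incubations ran 30 min at room temperature, with 10 ug/mL donor/acceptor beads.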
PLK1 PBD block – blocks phosphopeptide binding to human PLK1 polo-box domain. Potency, µM, most hits filed as inhibitors. actives 2.8% (n = 360,000). Plk1 PBD binding of FITC phosphopeptide, fluorescence polarization; note: series mostly up to about 57 µM; nearly all actives have a fitted effect of over 65% in size
G9a block – G9a (human) methyltransferase inhibition. Potency, µM (highest dose often 102 µM), most hits filed as inhibitors. G9a H3K9 monomethylation, AlphaScreen, 2 h. actives 8.8% (n = 350,000); note: nearly all actives have a fitted effect of over 75% in size
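Step 1: enzyme (final 20 nM) with compound, 15 min RT. Step 2: substrate peptide 500 nM and SAM 20 uM, 2 h RT. Step 3: anti-H3K9me1 antibody and AlphaScreen beads, 10 min, then plate read.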
ALOX12 inh – inhibitors of human 12S-lipoxygenase ALOX12 | actives 1.1% (n = 580,000) | AID 1671190 | purified 12hLO, xylenol orange hydroperoxide absorbance | Potency, µM (top dose mostly 108 µM), most hits filed as inhibitors
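Hydroperoxide product was detected by ferrous iron/xylenol orange as the 573 to 405 nm absorbance ratio. Arachidonic acid at 40 uM (final) was turned over for 30 min at room temperature by 150 nM human 12hLO, pH 7.0 Hepes buffer, after 15 min compound preincubation.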
JMJD2A Tudor – JMJD2A Tudor domain (human) inhibition; actives 4.4% (n = 390,000); O75164; Potency, µM (doses to about 114 µM), most hits filed as inhibitors; AlphaScreen JMJD2A-Tudor / H3K4me3 peptide binding; note: nearly all actives have a fitted effect of over 50% in size
BAZ2B block – BAZ2B (human) inhibition; actives 4.4% (n = 360,000); Potency, µM (highest dose often 114 µM), most hits filed as inhibitors; Q9UIF8; AID 504333; AlphaScreen BAZ2B-H3K14Ac peptide displacement; note: nearly all actives have a fitted effect of over 60% in size
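BAZ2B 50 nM plus b-H3(5-23)K14Ac 50 nM, PBS pH 7.4/0.01% Tween-20, 30 min RT; compound added (max 110 uM), 30 min RT; streptavidin donor/Ni-chelate acceptor beads 10 ug/mL final, 20 min dark; AlphaScreen read.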
Hits are given with their value; 0 = inactive; ? = inconclusive; - = no result shown; [ ] = remark or other dose. Calls come from the whole dose curve; as a rule, active = well fitted curve in the direction sought with a large enough effect; inconclusive = small, poorly fitted or top-dose-only effect, or another doubt; inactive = no such curve, though single readings can be large; an effect the other way counts as inactive or inconclusive.

SMILES	HP1b binding inh	PLK1 PBD block	G9a block	ALOX12 inh	JMJD2A Tudor	BAZ2B block
CC1(C)Cc2c(sc3ncn(N)c(=N)c23)CO1	0	0	0	0	0	0
Cc1ccc(NC(=O)CN2C(=O)S/C(=C\c3cccn3-c3cccc(C(=O)O)c3)C2=O)c(C)c1	50.1µM	23.8µM	?	-	22.4µM	39.8µM
O=C(CCC(=O)N/N=C/c1ccc(Br)s1)NCc1ccccc1	0	0	0	0	0	0
Cc1ccc(C2=NN(C(=O)c3ccccc3F)C(c3ccccc3F)C2)cc1 (configuration not stated)	0	?	16µM	0	0	0
Cc1c(NC(=O)CSc2nc3ccc(Cl)cc3[nH]2)c(=O)n(-c2ccccc2)n1C	0	0	11µM	0	0	?
Nc1cccnc1Sc1ccc([N+](=O)[O-])cn1	0	?	1µM	0	1.58µM	0
CCN(CCNC(=O)C1CCC(=O)N1Cc1ccc(C)cc1)c1ccccc1 (configuration not stated)	0	0	50µM	0	0	0
C[C@@H](C(=O)NCc1ccccc1)[C@H]1C[C@]1(C)[C@H](NC(=O)OCc1ccccc1)c1ccccc1	0	0	?	0	0	0
O=C(CC1CCCCC1)N1CCC2(CC1)NC(=O)N(c1ccccc1)N2	-	-	-	7.1µM	-	-
COC(=O)c1ccc(/C=C(\C#N)C(=O)NC(C)c2ccccc2)cc1 (configuration not stated)	0	?	50µM	?	0	0
COc1ccc(-c2onc(C)c2-c2cnn(-c3ccccc3)c2)c(O)c1	0	0	?	0	0	0
O=C(NC1CCCN(C2CCCCCC2)C1)c1ccccc1N1CCOCC1 (configuration not stated)	-	-	-	0	-	-
COc1cccc(C2=Cc3ccc(F)cc3C(CC(C)=O)N2c2ccc(-c3cncnc3)cc2)c1 (configuration not stated)	-	0	-	32µM	-	-
O=C(NCc1cccnc1)C1CCN(C(=O)c2cccc(C(F)(F)F)c2)CC1	-	-	-	0	-	-
O=C(CSc1nnc(-c2ccccc2Br)o1)N1CCOCC1	0	0	0	0	0	0
COC(=O)[C@@]1(Cc2ccc(OC)cc2)[C@H]2c3cc(C(=O)N4CCCC4)n(Cc4ccc(C)o4)c3C[C@H]2CN1C(=O)c1ccccc1	-	-	79.4µM	0	-	39.8µM
CN(C)c1ccc(C(O)c2cc3ccccc3s2)cc1 (configuration not stated)	?	0	-	?	31.6µM	-
COc1cc(OC)c(-n2cc(-c3ccc(OC)c(OC)c3)[nH]c2=S)cc1Cl	0	29.9µM	31.6µM	?	?	0
On1c(-c2ccc(Cl)cc2Cl)nc2ncccc21	0	0	0	0	0	0
CN(C)C(=O)C1CN(C(=O)CC2CCCCC2)CC12CCOCC2 (configuration not stated)	-	-	-	0	-	-
CN(C)c1nc(OC(C(F)(F)F)C(F)(F)F)nc(N2CCOCC2)n1	-	-	-	0	-	-
COc1ccc(OCc2n[nH]c(=S)n2-c2ccc(C)cc2)cc1	0	0	?	?	?	0
O=C(N/N=C/c1ccccc1)c1ccc(N2CCOCC2)c([N+](=O)[O-])c1	0	0	0	0	0	0
COc1ccc(-c2cc(OC(=O)c3cccc(C)c3)c3c(C)oc(C)c3c(=O)c2)cc1	0	-	7.9µM	?	?	?
COc1ccc(CCNC(=O)c2coc3ccccc3c2=O)cc1	0	0	?	0	0	0
SMILES	HP1b binding inh	PLK1 PBD block	G9a block	ALOX12 inh	JMJD2A Tudor	BAZ2B block
CS(=O)(=O)N1N=C(c2ccco2)CC1c1ccc(Cl)cc1 (configuration not stated)	0	0	50µM	?	0	0
CCOC(=O)c1ccc(CC(=O)c2ccc(O)c(O)c2O)o1	?	?	-	?	0	32µM
Cc1cccc(NC(=S)NNC(=S)NC2CCCCC2)c1C	0	?	1.3µM	0	0	0
Cc1cc(C)c2oc(-c3cccc(N)c3)nc2c1	0	0	-	0	0	0
NCCCNc1ccc([N+](=O)[O-])cc1C(F)(F)F	0	0	0[0.501 µM]	0	0	0
CN1/C(=C/c2cc[n+](C)c3ccccc23)C=Cc2ccccc21	?	0	35µM	-	28µM	28µM
O=C(Cn1cc(F)c(=O)[nH]c1=O)NCCO	0	5.3µM	0	0	0	-

Compound activity from PubChem.
